Experimental data from PubChem BioAssay (NCATS).
Where “and” joins values, the source holds several entries; their conditions need not be identical. Identical values can stand only once. Results filed as inconclusive are left out. Calls of active or inactive are those of the source. Calls follow the shape of the dose curve; as a rule, active = well fitted inhibition curve with a large enough effect; inconclusive = small, poorly fitted or top-dose-only effect; inactive = flat fitted curve, though single readings scatter.

Tests used:
PAD = test: qHTS profiling for inhibitors of Plasmodium falciparum proliferation (AID 504749);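 also: 0% = DMSO vehicle and full inhibition = artemisinin control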; conditions: P. falciparum in erythrocytes, SYBR Green DNA, 72 h; series mostly up to 28.7 µM
Summary of the method: (§1)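 Three-day growth assay of blood-stage parasites in erythrocytes (0.3% parasitemia, 2.5% hematocrit) at 37 C, 5% CO2, quantified by SYBR Green DNA staining after overnight detergent lysis.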

PC15 = test: as above; conditions: P. falciparum in erythrocytes, SYBR Green DNA, 72 h; series mostly up to 28.7 µM
Summary of the method: as §1

PC26 = test: as above; conditions: P. falciparum in erythrocytes, SYBR Green DNA, 72 h; series mostly up to 28.7 µM
Summary of the method: as §1

PC49 = test: as above; conditions: P. falciparum in erythrocytes, SYBR Green DNA, 72 h; series mostly up to 28.7 µM
Summary of the method: as §1

SC27B = test: as above; conditions: P. falciparum in erythrocytes, SYBR Green DNA, 72 h; series mostly up to 28.7 µM
Summary of the method: as §1

TAB109 = test: as above; conditions: P. falciparum in erythrocytes, SYBR Green DNA, 72 h; series mostly up to 28.7 µM
Summary of the method: as §1

TAB113 = test: as above; conditions: P. falciparum in erythrocytes, SYBR Green DNA, 72 h; series mostly up to 28.7 µM
Summary of the method: as §1

TAB165 = test: as above; conditions: P. falciparum in erythrocytes, SYBR Green DNA, 72 h; series mostly up to 28.7 µM
Summary of the method: as §1

CRL-7250 [1] = test: Cytotoxic Profiling of Annotated Libraries Using Quantitative High-Throughput Screening (AID 1296008); conditions: Five cell lines viability, CellTiter-Glo ATP luminescence, 48-72 h; max response: stronger effect = lower value; as to max response: % is scaled to controls: 0 for no effect and ±100 for the full control effect
Summary of the method: (§2)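 Cytotoxicity was measured as CellTiter-Glo ATP luminescence, read after 10 min at room temperature. Compound treatment of the cells lasted 48 or 72 hr at 37 degrees Celsius in a qHTS format.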

HEK293 = test: as above; conditions: Five cell lines viability, CellTiter-Glo ATP luminescence, 48-72 h; max response: stronger effect = lower value
Summary of the method: as §2

HaCat [2] = test: as above; conditions: Five cell lines viability, CellTiter-Glo ATP luminescence, 48-72 h; max response: stronger effect = lower value
Summary of the method: as §2

KB-3-1 = test: as above; conditions: Five cell lines viability, CellTiter-Glo ATP luminescence, 48-72 h; max response: stronger effect = lower value
Summary of the method: as §2

NIH3T3 = test: as above; conditions: Five cell lines viability, CellTiter-Glo ATP luminescence, 48-72 h; max response: stronger effect = lower value
Summary of the method: as §2

HACAT [3] = test: qHTS assay to identify novel small-molecules to repurpose for Merkel cell carcinoma treatment (AID 1296009); conditions: MCC and control cell lines, CellTiter-Glo viability, 72 h; at 44.8 µM (top of the series) unless noted
Summary of the method: (§3)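 After compound transfer in DMSO, plates were kept 72 hr at 37 degree celsius. Luminescent ATP signal from CellTiter-Glo served as viability measure, normalized against DMSO and no-cell controls.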

MCC-13 = test: as above; conditions: MCC and control cell lines, CellTiter-Glo viability, 72 h; series mostly up to 46 µM
Summary of the method: as §3

MCC-26 = test: as above; conditions: MCC and control cell lines, CellTiter-Glo viability, 72 h; series mostly up to 46 µM
Summary of the method: as §3

MKL-1 = test: as above; conditions: MCC and control cell lines, CellTiter-Glo viability, 72 h; series mostly up to 46 µM
Summary of the method: as §3

HEK293T = test: as above; conditions: MCC and control cell lines, CellTiter-Glo viability, 72 h; at 44.8 µM (top of the series)
Summary of the method: as §3

W2 = test: qHTS profiling for inhibitors of Plasmodium falciparum proliferation (AID 504749);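 also: 0% = DMSO vehicle and full inhibition = artemisinin control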; conditions: P. falciparum in erythrocytes, SYBR Green DNA, 72 h; series mostly up to 28.7 µM
Summary of the method: as §1

CRL-7250 [4] = test: qHTS assay to identify novel small-molecules to repurpose for Merkel cell carcinoma treatment (AID 1296009); conditions: MCC and control cell lines, CellTiter-Glo viability, 72 h; at 44.8 µM (top of the series) unless noted
Summary of the method: as §3
Also: nearly all actives have a fitted effect of over 60% in size.

OC(O)C(Cl)(Cl)Cl
inactive: Potency (PAD) | Potency (PC15) | Potency (PC26) | Potency (PC49) | Potency (SC27B) | Potency (TAB109) | Potency (TAB113) | Potency (TAB165) | max response (CRL-7250 [1]) -3.66% | max response (HEK293) -2.43% | outcome (HaCat [2]) | max response (KB-3-1) 1.25% | outcome (NIH3T3) | outcome (HACAT [3]) | Potency (MCC-13) | Potency (MCC-26) | Potency (MKL-1)

C[C@H]1CNCCc2ccc(Cl)cc21
inactive: outcome (CRL-7250 [1]) | outcome (HEK293) | max response (HaCat [2]) 2.82% | max response (KB-3-1) -14.3% | outcome (NIH3T3) | outcome (HEK293T) | Potency (MCC-13) | Potency (MCC-26) | Potency (MKL-1)

Cc1ccc(N=CN(C)C=Nc2ccc(C)cc2C)c(C)c1
inactive: Potency (PAD) | Potency (PC15) | Potency (PC26) | Potency (PC49) | Potency (SC27B) | Potency (TAB109) | Potency (TAB113) | Potency (TAB165) | Potency (W2) | max response (CRL-7250 [1]) -6.67% | outcome (HEK293) | max response (HaCat [2]) -15.3% | max response (KB-3-1) 1.07% | outcome (NIH3T3) | outcome (HEK293T) | Potency (MCC-13) | Potency (MCC-26) | Potency (MKL-1)

CCCC[N+]1(C)[C@@H]2CC(OC(=O)[C@H](CO)c3ccccc3)C[C@H]1[C@@H]1O[C@@H]12 (stereo partly specified)
inactive: max response (CRL-7250 [1]) -24.5% | outcome (CRL-7250 [1]) | outcome (HEK293) | max response (HaCat [2]) -9.09% | outcome (HaCat [2]) | max response (KB-3-1) 6.44% and 1.1% | max response (NIH3T3) 4.56% and 3.97% | outcome (CRL-7250 [4]) | outcome (HACAT [3]) | outcome (HEK293T) | Potency (MCC-13) | Potency (MCC-26) | Potency (MKL-1)

CCOC(=O)NC(C)(C)Cc1ccc(Cl)cc1
inactive: max response (CRL-7250 [1]) -4.28% | outcome (HEK293) | max response (HaCat [2]) 1.84% | max response (KB-3-1) 2.37% | max response (NIH3T3) -3.93% | outcome (HEK293T) | Potency (MCC-13) | Potency (MCC-26) | Potency (MKL-1)

CN(C)CCc1c[nH]c2ccccc12
inactive: max response (CRL-7250 [1]) 2.04% | max response (HEK293) -13.9% | max response (HaCat [2]) 4.72% | max response (KB-3-1) -5.51% | max response (NIH3T3) 2.6% | Potency (MCC-13) | Potency (MCC-26) | Potency (MKL-1)

O=C(O)c1nn(Cc2ccc(Cl)cc2Cl)c2ccccc12
inactive: Potency (PAD) | Potency (PC15) | Potency (PC26) | Potency (PC49) | Potency (SC27B) | Potency (TAB109) | Potency (TAB113) | Potency (TAB165) | Potency (W2) | max response (CRL-7250 [1]) -5.04% and -7.58% | max response (HEK293) -10.4% | outcome (HEK293) | max response (HaCat [2]) -0.99% | outcome (HaCat [2]) | max response (KB-3-1) 4.9% and -9.13% | max response (NIH3T3) -6.41% | outcome (NIH3T3) | outcome (HACAT [3]) | outcome (HEK293T) | Potency (MCC-13) | Potency (MCC-26) | Potency (MKL-1)
